Assay [1] is described as follows: Nuclear factor erythroid 2-related factor 2/antioxidant responsive element (Nrf2/ARE) small molecule agonists: qHTS cell viability counter screen in human keratinocytes (AID 1919968; active = well fitted curve in the direction sought with a large enough effect in the repeat runs; an effect the other way counts as inactive or inconclusive; also: nearly all actives have a fitted effect of over 55% in size; also: potency is read from the fitted curve at half-maximal effect). The procedure, abridged:
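Seed 1,500 KeratinoSens cells per well, then incubate 5 h at 37 C/5% CO2. Add compounds in DMSO and incubate 23 h. Add CellTiter-Fluor, wait 1 h and read fluorescence.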

Assay [2] in a line: Nuclear factor erythroid 2-related factor 2/antioxidant responsive element (Nrf2/ARE) small molecule agonists: luciferase reporter gene qHTS assay in human keratinocytes (AID 1919969). Also: nearly all actives have a fitted effect of over 35% in size.
Assay [3] deals with Gonadotropin-releasing hormone receptor (Homo sapiens) (UniProt P30968). Put plainly: Human gonadotropin-releasing hormone receptor (GnRHR) small molecule agonists, calcium flux assay in GnRHR-HEK293 cells (AID 1920063). Also: nearly all actives have a fitted effect of over 35% in size. In outline: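 Cells: HEK293 stably expressing human GnRHR. Steps: overnight (18 h) culture, 1 h calcium dye loading at 37 C, compound addition, kinetic fluorescence read at 480/540 nm. Each compound tested at 15 concentrations in triplicate.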
Gonadotropin-releasing hormone receptor (Homo sapiens), sequence (P30968 whole entry, looked up): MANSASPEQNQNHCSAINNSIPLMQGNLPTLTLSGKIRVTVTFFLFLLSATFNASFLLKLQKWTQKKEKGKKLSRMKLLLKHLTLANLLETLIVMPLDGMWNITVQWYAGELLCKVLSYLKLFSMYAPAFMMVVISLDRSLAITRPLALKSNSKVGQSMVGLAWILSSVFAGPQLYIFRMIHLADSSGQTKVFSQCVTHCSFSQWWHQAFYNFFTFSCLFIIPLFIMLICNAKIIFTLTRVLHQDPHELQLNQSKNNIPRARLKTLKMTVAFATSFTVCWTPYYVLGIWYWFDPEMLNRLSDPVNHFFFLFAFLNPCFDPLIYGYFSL

A short description of assay [4]: p53 small molecule agonists, cell-based qHTS assay with human liver microsomes (AID 1963577). The procedure, abridged: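 Compounds act here after metabolic activation: human liver microsomes and NADPH, both at 0.5 mg/mL final, were co-added to p53RE-bla cells. Incubation ran 16 h at 37 C, followed by LiveBLAzer detection.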
Assay [5] in a line: p53 small molecule agonists, cell-based qHTS assay with rat liver microsomes (AID 1963578). In outline: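 Read-out is beta-lactamase reporter fluorescence (LiveBLAzer, 2 h, room temperature, dark) in p53RE-bla cells treated 16 h at 37 C with compound, rat liver microsomes and NADPH, both 0.5 mg/mL final.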
Assay [6] is described as follows: p53 small molecule agonists, cell-based qHTS assay with human liver microsomes: qHTS cell viability counter screen (AID 1963579). Also: nearly all actives have a fitted effect of over 45% in size. In outline:
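Cells carrying the p53 response-element beta-lactamase reporter are treated for 16 h at 37 C with test compounds in the presence of human liver microsomes and NADPH (both 0.5 mg/mL final); ATP-based CellTiter-Glo luminescence then reports viability.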

Assay [7] in a line: p53 small molecule agonists, cell-based qHTS assay with rat liver microsomes: qHTS cell viability counter screen (AID 1963580). Also: nearly all actives have a fitted effect of over 45% in size. Also: potency is read from the fitted curve at half-maximal effect. The procedure, abridged:
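p53RE-bla HCT-116 cells (4,000/well) rested 5 h at 37 C, then given Tox21 compounds in DMSO with rat liver microsomes (0.5 mg/mL final) plus NADPH (0.5 mg/mL final) for 16 h at 37 C. Viability read by CellTiter-Glo luminescence after 30 min at room temperature.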

Assay [8] in a line: p53 small molecule agonists, cell-based qHTS assay: qHTS cell viability counter screen (AID 1963581). Also: nearly all actives have a fitted effect of over 45% in size. Also: potency is read from the fitted curve at half-maximal effect. In outline: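 Cells: HCT-116 with p53 response element-driven beta-lactamase. Treatment: 16 h, 37 C, compounds in DMSO. Read: CellTiter-Glo luminescence after 30 min RT.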
Assay [9] can be described thus: p53 small molecule agonists, cell-based qHTS assay (AID 1963582; active = well fitted activation curve with a large enough effect in the signal ratio in the repeat runs, not every such curve was filed as active; the % refers to the signal ratio). In outline: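 Quantitative HTS in p53RE-bla cells: after a 5 h settling period, compounds delivered in DMSO were left on cells for 16 h at 37 C, and reporter induction was measured as fluorescence following 2 h substrate loading.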
Assay [10] addresses 5-hydroxytryptamine receptor 2A (Homo sapiens) (UniProt P28223). Put plainly: 5-hydroxytryptamine receptor 2A (HTR2A) small molecule antagonists, cell-based qHTS assay (AID 1963586). Also: nearly all actives have a fitted effect of over 45% in size. The procedure, abridged:
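Antagonist-mode intracellular calcium assay: DOI (4 nM) added after 5 min compound pre-incubation at room temperature to dye-loaded HTR2A-CHO cells. Fluorescence followed for 3 min, sampled every second.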

For assay [11] the target is unchanged. Put plainly: 5-hydroxytryptamine receptor 2A (HTR2A) small molecule agonists, cell-based qHTS assay (AID 1963587). Also: nearly all actives have a fitted effect of over 30% in size. The procedure, abridged:
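HTR2A-CHO cells, plated 18 h at 37 C/5% CO2, dye-loaded 1 h at 37 C; compounds in DMSO added by pin tool (agonist mode). Intracellular calcium flux read as kinetic fluorescence on FDSS over 2 min at 1 s intervals.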

Assay [12] concerns the target Muscarinic acetylcholine receptor M1 (Homo sapiens) (UniProt P11229). The experiment in a line: Cholinergic receptor muscarinic 1 (CHRM1) small molecule antagonists, cell-based qHTS assay (AID 1963588). Also: nearly all actives have a fitted effect of over 40% in size. Also: potency is read from the fitted curve at half-maximal effect. The procedure, abridged:
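CHRM1-CHO calcium-flux assay, antagonist mode. Cells were seeded 18 h, dye-loaded 1 h at 37 C and given compound for 5 min at RT, then acetylcholine was added at 50nM. FDSS fluorescence was read 3 min; 15 concentrations, three runs.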

The target is the same in assay [13]. The experiment in a line: Cholinergic receptor muscarinic 1 (CHRM1) small molecule agonists, cell-based qHTS assay (AID 1963589). Also: nearly all actives have a fitted effect of over 35% in size. The procedure, abridged:
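Agonist-mode qHTS in CHO cells stably carrying human muscarinic M1. Intracellular calcium is tracked by fluorescence every second after compound transfer; each compound runs at 15 concentrations in three independent runs.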

A short description of assay [14]: cAMP Responsive Elements (CRE) small molecule agonists, cell-based qHTS assay (AID 1963590). In outline: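 Agonist mode qHTS in CRE-bla HEK 293T cells: compounds dosed from DMSO for 3 h at 37 C/5% CO2, followed by LiveBLAzer B/G FRET substrate for 2 h at room temperature.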
Assay [15] in a line: cAMP Responsive Elements (CRE) small molecule antagonists, cell-based qHTS assay (AID 1963591; active = well fitted inhibition curve with a large enough effect in the signal ratio in the repeat runs, not every such curve was filed as active; the % refers to the signal ratio). In outline: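 Antagonist mode: test compounds are co-incubated with the adenylyl cyclase activator NKH477 (0.25 uM final) on CRE-bla HEK293T cells for 3 h at 37 °C, followed by LiveBLAzer substrate loading.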
Assay [16] deals with Beta-2 adrenergic receptor (Homo sapiens) (UniProt P07550). The experiment in a line: Adrenergic beta2 receptor (ADRB2) small molecule antagonists, cell-based qHTS assay (AID 1963592). Also: series mostly up to about 92 µM; nearly all actives have a fitted effect of over 50% in size. The procedure, abridged: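 Cells (CHO, stable ADRB2 overexpression) incubated 18-20hr at 37C; compounds added from DMSO; agonist mix (1nM isoproterenol, 100uM IBMX, 25uM Ro-20-1724) added; 0.5hr RT; d2-cAMP and anti-cAMP-cryptate added; 1hr RT; 665/615 nm read.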
Beta-2 adrenergic receptor (Homo sapiens), sequence (P07550 whole entry, looked up): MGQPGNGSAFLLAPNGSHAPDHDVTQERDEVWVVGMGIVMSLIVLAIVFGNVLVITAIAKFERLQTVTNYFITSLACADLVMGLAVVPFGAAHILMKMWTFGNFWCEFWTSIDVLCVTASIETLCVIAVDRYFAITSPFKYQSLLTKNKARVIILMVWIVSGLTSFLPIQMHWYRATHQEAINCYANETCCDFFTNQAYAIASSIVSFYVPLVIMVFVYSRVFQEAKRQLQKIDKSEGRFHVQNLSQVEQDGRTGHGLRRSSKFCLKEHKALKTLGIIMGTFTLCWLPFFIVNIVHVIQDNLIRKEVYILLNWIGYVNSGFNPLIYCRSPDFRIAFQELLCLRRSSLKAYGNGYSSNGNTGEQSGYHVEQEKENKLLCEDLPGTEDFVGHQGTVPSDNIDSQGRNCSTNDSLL

The target in assay [17] is D(2) dopamine receptor (Homo sapiens) (UniProt P14416). The experiment in a line: Dopamine D2 receptor (DRD2) small molecule agonists, cell-based qHTS assay (AID 1963594). Also: nearly all actives have a fitted effect of over 35% in size. The procedure, abridged:
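HEK293 cells stably expressing DRD2 were cultured 24 h at 37 C, then given Ro20-1724 (0.1 mM final) and compounds for 10 min at room temperature. NKH477 (200nM) was then added for 30 min. cAMP was read by HTRF.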

Assay [18] shares this target. The experiment in a line: Dopamine D2 receptor (DRD2) small molecule antagonists, cell-based qHTS assay (AID 1963595; active = well fitted inhibition curve with a large enough effect in the signal ratio in the repeat runs, with a control signal flat; the % refers to the signal ratio). The procedure, abridged:
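HTRF cAMP read-out at 665 and 620 nm emission (340 nm excitation). Antagonist mode: compounds were tested against 12 nM quinpirole in DRD2-HEK293 cells, with 200 nM NKH477 raising cAMP and 0.1 mM Ro20-1724 blocking its breakdown.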

In assay [19] the target is KiSS-1 receptor (Homo sapiens) (UniProt Q969F8). The experiment in a line: Human kisspeptin (KISS1R) small molecule agonists, calcium flux assay in KISS1R-HEK293 cells (AID 1920064; active = well fitted curve in the direction sought with a large enough effect in the repeat runs; an effect the other way counts as inactive or inconclusive). The procedure, abridged: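 Cells plated and incubated 18 h; dye added, 1 h at 37 C; compounds in DMSO pinned in; signal read at 480/540 nm every second for 3 min. Each compound tested at 15 concentrations in triplicate.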
KiSS-1 receptor (Homo sapiens), sequence (Q969F8 whole entry, looked up): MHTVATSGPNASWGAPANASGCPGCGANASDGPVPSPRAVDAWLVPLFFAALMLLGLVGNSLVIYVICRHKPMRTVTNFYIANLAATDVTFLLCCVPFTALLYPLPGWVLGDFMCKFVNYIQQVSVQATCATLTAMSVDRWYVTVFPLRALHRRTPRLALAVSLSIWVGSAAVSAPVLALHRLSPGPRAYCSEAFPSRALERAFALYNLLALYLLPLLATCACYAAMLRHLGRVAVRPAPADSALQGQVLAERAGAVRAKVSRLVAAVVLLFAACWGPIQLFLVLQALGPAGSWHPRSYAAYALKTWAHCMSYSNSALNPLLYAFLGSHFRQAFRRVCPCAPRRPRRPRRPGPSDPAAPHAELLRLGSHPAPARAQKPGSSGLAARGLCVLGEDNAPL

The target in assay [20] is Beta-2 adrenergic receptor (Homo sapiens) (UniProt P07550). Put plainly: Adrenergic beta2 receptor (ADRB2) small molecule agonists, cell-based qHTS assay (AID 1963593).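 Also: CHO cells stably overexpressing human ADRB2.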 In outline:
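CHO cells stably over-expressing ADRB2 were plated overnight at 37C, then dosed with compounds plus a stimulation mix containing 100uM IBMX and 25uM Ro-20-1724 for 0.5hr at room temperature. cAMP was measured by HTRF competition, 1hr.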

Potency data for seven compounds are collected here from PubChem BioAssay (Tox21).

Structures are written as SMILES. Where “and” joins values, the source holds several entries; their conditions need not be identical. Equal entries are not always repeated. Records with an inconclusive call do not appear. Some compounds were tested as several samples or in several runs, with calls that do not always agree. Calls of active or inactive are those of the source. Unless noted, calls follow the shape of the full dose curve.

D(2) dopamine receptor (Homo sapiens), sequence (P14416 whole entry, looked up): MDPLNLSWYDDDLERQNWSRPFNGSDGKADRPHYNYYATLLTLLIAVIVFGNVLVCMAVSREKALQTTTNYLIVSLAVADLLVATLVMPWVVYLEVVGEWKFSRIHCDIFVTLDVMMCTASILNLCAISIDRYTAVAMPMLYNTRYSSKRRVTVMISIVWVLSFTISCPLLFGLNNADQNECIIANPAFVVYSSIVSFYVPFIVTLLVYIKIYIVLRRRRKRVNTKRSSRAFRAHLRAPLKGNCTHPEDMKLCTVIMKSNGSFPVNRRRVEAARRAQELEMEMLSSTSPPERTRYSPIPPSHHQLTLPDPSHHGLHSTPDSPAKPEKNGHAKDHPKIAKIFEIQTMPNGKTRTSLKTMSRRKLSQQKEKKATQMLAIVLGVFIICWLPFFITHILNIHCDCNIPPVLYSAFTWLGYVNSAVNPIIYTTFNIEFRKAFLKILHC
5-hydroxytryptamine receptor 2A (Homo sapiens), sequence (P28223 whole entry, looked up): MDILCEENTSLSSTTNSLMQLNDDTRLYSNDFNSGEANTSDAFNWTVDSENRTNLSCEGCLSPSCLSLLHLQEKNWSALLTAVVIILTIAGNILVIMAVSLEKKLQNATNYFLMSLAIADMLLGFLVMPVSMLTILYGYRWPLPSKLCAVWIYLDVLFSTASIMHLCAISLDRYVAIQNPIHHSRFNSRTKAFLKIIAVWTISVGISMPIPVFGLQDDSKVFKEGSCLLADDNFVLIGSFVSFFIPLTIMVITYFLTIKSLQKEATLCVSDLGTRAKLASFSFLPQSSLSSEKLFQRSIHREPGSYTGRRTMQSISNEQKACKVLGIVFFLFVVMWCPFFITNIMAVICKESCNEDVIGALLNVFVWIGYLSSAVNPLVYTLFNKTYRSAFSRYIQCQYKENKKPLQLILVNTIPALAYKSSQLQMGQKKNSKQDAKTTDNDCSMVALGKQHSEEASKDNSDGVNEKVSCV
Muscarinic acetylcholine receptor M1 (Homo sapiens), sequence (P11229 whole entry, looked up): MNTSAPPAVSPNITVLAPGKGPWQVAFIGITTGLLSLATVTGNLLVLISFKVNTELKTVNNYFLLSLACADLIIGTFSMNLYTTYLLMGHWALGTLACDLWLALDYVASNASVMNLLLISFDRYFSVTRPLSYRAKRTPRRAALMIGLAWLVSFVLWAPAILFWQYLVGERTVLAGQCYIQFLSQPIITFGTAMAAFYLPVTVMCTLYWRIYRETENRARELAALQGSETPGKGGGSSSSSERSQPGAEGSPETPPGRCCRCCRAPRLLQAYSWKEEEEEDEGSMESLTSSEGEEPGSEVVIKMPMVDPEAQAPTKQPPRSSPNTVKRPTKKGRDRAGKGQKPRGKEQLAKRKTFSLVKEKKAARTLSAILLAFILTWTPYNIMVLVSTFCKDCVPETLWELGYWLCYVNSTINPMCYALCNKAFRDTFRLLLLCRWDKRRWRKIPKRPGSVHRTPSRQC

As to `ClCC(Cl)(Cl)Cl`, the Potency entry in assay [1], in assay [2], in assay [3], in assay [4], in assay [5] and in assay [6] was “inactive” in each case. In addition, the Potency result in assay [7], in assay [8], in assay [9], in assay [10], in assay [11] and in assay [12] was “inactive” in each case. Moreover, the Potency result in assay [13], in assay [14], in assay [15], in [16], in assay [17] and in [18] was “inactive” throughout.
Take `O=S(=O)(O)OOS(=O)(=O)O`: the Potency entry in assay [1], in [2], in [3], in assay [19], in assay [6] and in assay [7] was “inactive” in each case. For the same compound, the Potency result in assay [8], in assay [10], in assay [11], in assay [12], in assay [13] and in [14] was “inactive” throughout. Also, the Potency result in assay [15], in [16], in assay [20], in assay [17] and in [18] was “inactive” each time.
For the compound `O=C(O)C(Cl)(Cl)Br`, the Potency entry in assay [1], in assay [2], in assay [3], in assay [4], in [5] and in [6] was “inactive” each time. Moreover, the Potency result in [7], in assay [8], in assay [9], in [10], in [11] and in assay [12] was “inactive” throughout. For the same compound, the Potency result in assay [13], in assay [14], in assay [15], in [16], in assay [20] and in [17] was “inactive” each time.
Consider `C[C@H]1CCCC(=O)CCC/C=C/c2cc(O)cc(O)c2C(=O)O1`, for which the Potency in assay [1] was 58.9 µM (active) and inactive. In addition, the Potency result in [2], in assay [3], in assay [19], in assay [5], in assay [6] and in assay [7] was “inactive” throughout. Also, the Potency result in assay [8], in [10], in assay [11], in [12], in [13] and in assay [14] was “inactive” in each case. In addition, the Potency result in assay [16], in assay [17] and in assay [18] was “inactive” each time.
As to `CCCCCCCC[N+](C)(CCCCCCCC)CCCCCCCC`, the Potency in [1] is 5.44 µM (active) and 6.87 µM (active) and 15.4 µM (active); in assay [7] it was 14.4 µM (active) and inactive and 40.8 µM (active); in assay [8], 9.11 µM (active) and 2.58 µM (active) and 20.4 µM (active); in [12] it was 5.93 µM (active) and inactive and 6.67 µM (active). For the same compound, the Potency result in assay [2], in assay [3], in assay [19], in [10], in assay [11] and in assay [13] was “inactive” in each case. The Potency entry in [16] is “inactive”.
With `CN(C)C(=O)Nc1cccc(C(F)(F)F)c1`, the Potency entry in assay [1], in assay [2], in assay [3], in [4], in [5] and in assay [6] was “inactive” throughout. Also, the Potency result in assay [7], in [8], in assay [9], in assay [10], in assay [11] and in assay [12] was “inactive” each time. For the same compound, the Potency entry in assay [14], in [15], in [16], in assay [20] and in assay [18] was “inactive” in each case.
With `CNC(=O)O/N=C/C(C)(C)S(C)=O` (centres undefined), the Potency entry in assay [1], in assay [2], in [3], in [4], in assay [5] and in assay [6] was “inactive” in each case. Further, the Potency result in [7], in [8], in assay [9], in [10], in assay [11] and in assay [12] was “inactive” in each case. Also, the Potency entry in assay [13], in assay [14], in assay [15], in assay [16] and in assay [17] was “inactive” in each case.
